Data as given in PubChem BioAssay AID624167 (Sanford-Burnham Center for Chemical Genomics, 2012).

Assay: inhibition of PEG-3 promoter-driven reporter – cell-based, HeLa, luciferase, CREF/GAPDH counter-screen panel, dose response (AID 624167)
Conditions: CREF/GAPDH counter-screens; run 2, dose range 1, at 100 µM (top of the series)

SMILES	inhibition [%]
C/C(=N\NC(=O)c1c(C)nc2ccccn12)c1ccc(O)cc1O	7.76
O=C(CNC(=O)C(c1ccccc1)c1ccccc1)N/N=C/c1ccc(O)cc1O	22.3
CCc1ccc(/C=C2\SC(=S)N(CCCC(=O)NC3=NCCS3)C2=O)cc1	72.9
O=C1C=CC(=O)N1c1ccc(-c2nc3ccccc3o2)cc1	90.3
O=C(/C=C/c1ccc(Cl)c([N+](=O)[O-])c1)c1ccc(O)cc1	99.5
CN=c1sc2c(n1C)C(=O)c1ccccc1C2=O	87.2
Cc1ccsc1/C=N/Nc1cccc(C(=O)O)c1	96.5
CC(C)(C)c1ccc(Cn2c(=O)cnc3ccccc32)cc1	96.6
Cc1ccccc1CNC(=O)C1CCCN(c2nnc(C)c3c(C)n(-c4ccccc4)nc23)C1 (stereo not drawn)	94.8
CCCC(=O)NC(c1ccc(C(C)C)cc1)c1ccc2cccnc2c1O (stereo not drawn)	45.7
O=C(Nc1ccc(Cc2ccncc2)cc1)c1ccc([N+](=O)[O-])o1	95.3
O=C(N/N=C\c1c(O)ccc2ccccc12)c1cncc(Br)c1	72.8
Cc1ccc(/C=C2\SC(=S)N(CCCC(=O)NNC(=O)c3ccccc3O)C2=O)cc1	69.2
Cc1nc(C)c(C(=O)N/N=C/c2cc(Br)ccc2O)s1	6.13
COc1ccc(/C=C2\SC(=S)N(CCCC(=O)NNC(=O)c3ccccc3O)C2=O)cc1	72.3
C=CCc1cccc(/C=N/NC(=O)C(C)Nc2cccc(C)c2)c1O (stereo not drawn)	5.69
CCCCCCN1C=C/C(=C\C=C(C#N)C#N)c2ccccc21	22.9

SMILES	inhibition [%]
NC(C(=O)O)C1ON=C(Cl)C1O (stereo not drawn)	70.1
O=C(O)c1ccc(N/N=C/c2ccc3nccnc3c2)cc1	99.2
Cc1ccc(C(C[N+](=O)[O-])Sc2ccc(N)cc2)cc1 (stereo not drawn)	99.2
O=C(N/N=C/c1sc(N2CCOCC2)nc1-c1ccccc1)c1cccc(S(=O)(=O)N2CCCC2)c1	42.2
CCC(C)Cn1c(O)cc2nn(-c3nc4ccccc4s3)c(=O)c-2c1C (stereo not drawn)	95.7
CCC(c1ccc(O)c(O)c1)C(CC)c1ccc(O)c(O)c1 (stereo not drawn)	99.5
COc1ccc(C(NC(=O)C(C)C)c2ccc3cccnc3c2O)cc1 (stereo not drawn)	40.9
O=C(N/N=C/c1c(O)ccc2ccccc12)c1ccc(CO)nc1	3.42
O=C(NNC(=O)c1cccnc1SCc1cccc([N+](=O)[O-])c1)c1ccccn1	-38.1
COC1CC(C)C(OC)c2cc(O)cc(c2O)NC(=O)C(C)=CC=CC(C)C(OC(N)=O)C(C)=CC(C)C1OC (stereo not drawn)	84.8
CCOc1cccc(/C=N/NC(=S)Nc2cc(S(=O)(=O)N3CCOCC3)ccc2N2CCOCC2)c1O	-7.85
CC(C)CC1C(=O)N(Cc2cn(Cc3ccco3)nn2)CCS(=O)(=O)N1Cc1ccc(-c2ccc(F)cc2)cc1 (stereo not drawn)	54.7
O=C(CNc1ccccc1)N/N=C/c1c(O)ccc2ccccc12	63.7
CC1=NOC(=O)/C1=C\c1ccc(-c2ccccc2Br)o1	98.7
CCc1ccc(/C=C2\SC(=S)N(CCCC(=O)Nc3cc(C)on3)C2=O)cc1	84.8
CN(C)c1c([N+](=O)[O-])cc(N2C(=O)C=CC2=O)cc1[N+](=O)[O-]	98.5
